# Bioassay records: PubChem, National Center for Advancing Translational Sciences (NCATS)
# TSHR agonist: TSH receptor (human) agonism; Potency, µM (top dose mostly 57.1 µM), most hits filed as activators; HEK293-CNG-TSHR cells (CNG channel as cAMP sensor), membrane potential dye, cAMP; AID 926; 0.48% of 73,000 active; active means well fitted activation curve with a large enough effect in the main read-out, with a control signal flat, not every such curve was filed as active; inconclusive means small, poorly fitted or top-dose-only effect, or a change in a side signal; inactive means no such curve, though single readings can be large or run the other way; reference of the percent scale not stated here;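 further: the control signal comes from parental cells without the receptor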
# Target sequence (P16473 whole entry, looked up): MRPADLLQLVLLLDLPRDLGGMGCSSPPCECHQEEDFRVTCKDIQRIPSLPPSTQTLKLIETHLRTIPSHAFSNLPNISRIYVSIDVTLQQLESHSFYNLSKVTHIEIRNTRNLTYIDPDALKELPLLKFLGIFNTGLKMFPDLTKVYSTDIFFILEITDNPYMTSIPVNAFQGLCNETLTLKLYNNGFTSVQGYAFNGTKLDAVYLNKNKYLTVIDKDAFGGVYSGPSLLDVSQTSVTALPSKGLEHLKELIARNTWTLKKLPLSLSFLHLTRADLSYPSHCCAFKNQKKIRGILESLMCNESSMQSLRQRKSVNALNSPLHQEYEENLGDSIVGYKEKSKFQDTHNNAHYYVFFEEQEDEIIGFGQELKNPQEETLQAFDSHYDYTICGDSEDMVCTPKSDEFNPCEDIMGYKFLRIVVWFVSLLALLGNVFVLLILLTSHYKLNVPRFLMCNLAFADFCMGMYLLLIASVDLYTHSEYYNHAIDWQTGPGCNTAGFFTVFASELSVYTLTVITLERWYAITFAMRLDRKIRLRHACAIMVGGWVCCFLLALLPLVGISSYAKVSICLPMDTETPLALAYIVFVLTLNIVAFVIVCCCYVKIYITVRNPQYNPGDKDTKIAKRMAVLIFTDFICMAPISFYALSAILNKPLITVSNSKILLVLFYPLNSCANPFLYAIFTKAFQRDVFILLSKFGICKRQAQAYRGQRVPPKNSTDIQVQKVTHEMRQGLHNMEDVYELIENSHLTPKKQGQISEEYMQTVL
#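 HEK 293 cells stably expressing TSHR and a modified CNG channel, with CNG-only parental cells as counterscreen, were preloaded 60 min at room temperature with membrane potential dye containing 100 uM RO 20-1724. Compound exposure was 30 min, and depolarization was read as fluorescence at 590 nm.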
# HEK293 cAMP cs: counter-screen for TSHR agonists: cAMP increase in parental HEK293 | Potency, µM (series often up to 57.1 µM), usual class: activators | parental HEK293 CNG cAMP sensor, membrane potential fluorescence | 2.5% of 73,000 active; active means well fitted activation curve with a large enough effect; inconclusive means small, poorly fitted or top-dose-only effect; inactive means no such curve, though single readings can be large or run the other way; further: nearly all actives have a fitted effect of over 55% in size
#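 Parental HEK 293 cells stably expressing a modified CNG channel (no TSHR) report cAMP rise as membrane depolarization. Membrane potential dye with 100 uM RO 20-1724 was loaded for 60 min at room temperature, then compound added for 30 min; fluorescence read at 590 nm.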
# Hits are given with their value; - = inactive; ? = inconclusive; . = no result given; [ ] = another dose, or the depositor's remark. Most compounds without a hit are left out; they make up all but 2.9% or so of the library.
SMILES,TSHR agonist,HEK293 cAMP cs
CC(C)(C)CC(C)(C)c1cc(O)c(O)c(CN2CCCCC2)c1,-[11.4 µM],-[11.4 µM]
COCc1cc(C)nc2sc(C(=O)OC(C)C)c(N)c12,-,-
CC(=O)[C@H]([C@@H](c1ccccc1)N1CCOCC1)N1CCOCC1,-[11.4 µM],-[11.4 µM]
C=C1CC[C@@H]2[C@](C)(CC[C@@H](O)[C@]2(C)CO)[C@@H]1C/C=C1/C(=O)OC[C@H]1O,-,-
CC1C=CCCOC1c1ccccc1 (stereo unspecified),-[11.4 µM],-[11.4 µM]
CCC(Oc1ccccc1)C(=O)Nc1ccccc1OC (stereo unspecified),?,32µM
CCCCCCCCCCCCCCCCOC[C@@H](COCC(F)(F)F)OP(=O)(O)OCO,20µM,-
CCOC(=O)C1=C(C)OC(N)=C(C#N)C1c1ccoc1 (stereo unspecified),-,-
CCOc1c(OC)cccc1C1CC(=O)Nc2cc3c(cc21)OCCO3 (stereo unspecified),25.1µM,-
Clc1ccc(Oc2cccc(/C=N/n3cnnc3)c2)cc1,-[11.4 µM],-
Fc1ccc(C(c2nnnn2C2CCCC2)N2CCN(Cc3ccncc3)CC2)cc1 (stereo unspecified),-,-
Nc1nc(-c2cccnc2)cc(-c2cc(-c3cccnc3)nc(N)n2)n1,-[11.4 µM],-[11.4 µM]
COc1ccc2cccc(N3CCN(CCNC(=O)c4ccc(F)cc4)CC3)c2c1,-,-
O=C(c1csc2c1CCCC2)n1cccn1,32µM,-
Cc1nc2sc3c(c2c2nc(-c4ccco4)nn12)CCCC3,?,32µM
COC(=O)C/C=C\[C@@H](C)[C@@H](CO)NS(=O)(=O)c1ccc(C)cc1,-[11.4 µM],-[11.4 µM]
Cc1nc(NCc2ccccc2)c2nc(-c3ccccc3)n(C(C)CN(C)C)c2n1 (stereo unspecified),-,-
Cc1ccc2c(c1)c1ncnc(N3CCOCC3)c1n2C,-,-
COc1ccccc1-c1ccc2ncnc(Nc3ccccc3)c2c1,?,16µM
Cc1cc2ccccc2c[n+]1CC(O)C[n+]1cc2ccccc2cc1C,-[11.4 µM],-[11.4 µM]
c1cn(CCCNc2ncnc3sc4c(c23)CCC4)cn1,-,-
CSc1nc(N2CCOCC2)c2c(c1C#N)CCCCC2,?,25.1µM
O=C(O)c1cncc(C(=O)O)c1,-[11.4 µM],-[11.4 µM]
O=S(=O)(Nc1cccnc1)c1ccc(C2CCCCC2)cc1,?,25.1µM
Cc1cccc(C(C)C)c1-n1nnnc1-c1ccccc1,?,20µM
SMILES,TSHR agonist,HEK293 cAMP cs
COc1ccc(OCC(=O)N(C)Cc2ccccc2)cc1,-,-
C[C@@H]1/C=C\CC(=O)OC[C@H](C)C(=O)N[C@@H](Cc2ccccc2)C(=O)OC1,-[11.4 µM],-[11.4 µM]
Nc1ncnc2c1ncn2[C@H]1O[C@@H](C(=O)O)[C@@H](O)[C@H]1O,-[11.4 µM],-[11.4 µM]
CC(C)CN1CCc2nc(-c3ccccc3)c3c(c2CC1)COC(C)C3 (stereo unspecified),-[11.4 µM],-[11.4 µM]
CCCCCCCC/C=C\CCCCCCCC(=O)N(CCO)CCO,?,-
COc1ccc(NC(=O)Cn2nnc(-c3ccccc3NC(=O)c3cccs3)n2)cc1,25µM,-
CCN(CC)C(C(=O)Nc1ccc2c(c1)OCO2)c1ccccc1 (stereo unspecified),-,-
C/C(=N/O)[C@@H]1C[C@H](CC(=O)O)C1(C)C,-[11.4 µM],-[11.4 µM]
CCC1CCCCN1CC(=O)Nc1cc(C)nn1-c1nc(C)cc(C)n1 (stereo unspecified),?,25.1µM
CC(C)=CCC/C(C)=C/CO/N=C1/C[C@@H](O)[C@@H](O)[C@@H]2[C@@H]3C(=O)N(Cc4ccccc4)C(=O)[C@H]3CC[C@@H]12,-[11.4 µM],-[11.4 µM]
COc1ccc(-n2c(SCc3nnc(-c4ccccc4)o3)nnc2-c2ccccc2)cc1,?,20µM
CCn1c(SCC(=O)N2CCCc3ccccc32)nc2cccnc21,-,-
CN(C)CC(CN(C)C)c1ccccn1,.,-[11.4 µM]
COc1cc(S(=O)(=O)N2CCCCC2)ccc1NC=O,-,-
COC(=O)c1c(NC(=O)CN2CCN(Cc3ccc4c(c3)OCO4)CC2)sc(C)c1C,?,1.6µM
c1ccc(N2CCN(c3ncnc4c3oc3ccccc34)CC2)cc1,?,20µM
O=c1oc2ccccc2n1CSC1=NCCS1,-,-
CC(=O)c1c(C)n(CC(=O)NCc2ccc3c(c2)OCO3)c2ccccc12,-,-
C[C@@H](CSC(=N)N)C(N)=O,-[11.4 µM],-[11.4 µM]
O=C(O)/C=C(/C(=O)O)[C@]12CCN3CC4=CCO[C@@H]5CC(=O)N[C@@H]1[C@H]5[C@H]4C[C@H]32,-[11.4 µM],-[11.4 µM]
CCC/C=C(\CCC)C(NP(=O)(c1ccccc1)c1ccccc1)c1ccc(C(F)(F)F)cc1 (stereo unspecified),?,4µM
Cc1ccc(CCNC(=O)c2coc3nc4ccccc4nc23)cc1,?,20µM
CN(C)C(=O)c1ccc(-c2nc(N(C)C)c3ccccc3n2)cc1,-,-
COc1ccc(CNc2ccnc(-c3ccccc3Cl)n2)c(OC)c1,?,10µM
CCNc1nc(Oc2ccc(C(=O)OC)cc2)nc(N(C)C)n1,-,-
SMILES,TSHR agonist,HEK293 cAMP cs
COC(=O)c1cn(NC(=O)c2ccncc2)c(=O)c2ccccc12,-,-
c1ccc(-c2nc3nc4ccccc4nc3n2Cc2ccco2)cc1,?,10µM
C/C(CCC(=O)OC[C@@H]1O[C@H](C#Cc2ccccc2)C=C[C@@H]1Oc1ccc(C)cc1)=N/OC[C@@H](C)[C@H](OCc1ccccc1)C(C)C,-[11.4 µM],-[11.4 µM]
Cc1ccccc1-c1nc(N2CCN(C)CC2)c2ccccc2n1,-,-
COc1ccc(-c2cn3c(C)c(C(=O)Nc4cccc(NC(C)=O)c4)sc3n2)cc1,-,-
CS(=O)(=O)N(CC(N)=O)Cc1ccc(Cl)cc1,-,-
COc1ccc2[nH]cc(CCNc3cc(-c4c(C)noc4C)ncn3)c2c1,-,-
CC(C)c1ccc(-c2nnn(CCC(=O)O)n2)cc1,-,-
O=c1c(CCc2ccccc2)nc2cnc(N3CCNCC3)nc2n1-c1ccccc1,-,-
COc1cc(-c2nnc(SCc3c(F)cccc3Cl)o2)cc(OC)c1OC,?,32µM
Cc1ccc(-n2ncc(C#N)c2/N=C/N2CCN(C)CC2)cc1,-,-
Cc1cc(C)nc(-n2nc(C)cc2NC(=O)c2cccc(S(=O)(=O)N(C)C)c2)n1,-,-
CCn1c(SCC(=O)N2CCCc3ccccc32)nc2ccccc2c1=O,?,10µM
O=S(=O)(O)CCCc1cccc2ccccc12,-[11.4 µM],-[11.4 µM]
COC(=O)c1ccc(C)c(NC(=O)C2COc3ccccc3O2)c1 (stereo unspecified),-,-
CC1CCC(C(C)C)C(OC(=O)CSc2n[nH]c(=O)[nH]c2=O)C1 (stereo unspecified),20µM,-
C[N+]1(C)CCO[C@](O)(c2ccccc2)C1,-[11.4 µM],-[11.4 µM]
S=c1nc(-c2ccccc2)n(Cc2ccco2)c2c1CCCC2,5µM,-
COc1ccc(OC)c(C(c2nnnn2CC2CCCO2)N2CCN(C)CC2)c1 (stereo unspecified),-,-
CCC1CCc2c(sc3ncnc(N4CCOCC4)c23)C1 (stereo unspecified),?,31.6µM
Cc1ccc(-n2ncc3c(=O)[nH]c(SCC(=O)N4CCCc5ccccc54)nc32)cc1,?,40µM
O=S(=O)(O)c1ccc(NN(c2c(O)ccc3ccccc23)S(=O)(=O)O)cc1,-[11.4 µM],-[11.4 µM]
COc1ccccc1C[C@@H](Cc1nc2ccccc2[nH]1)c1nc2ccccc2[nH]1,.,-
O=C(CSc1nc2ccccc2o1)Nc1nc2c(s1)CCCC2,?,32µM
CC(C)c1ccc(Cn2ccc3c4c(N)nc(NC5CC5)nc4ccc32)cc1,?,-
